For 11 compounds, Potency, outcome and activation results are on record in PubChem BioAssay (NCATS).

A number with no mark means an inactive call. Records with an inconclusive call do not appear. Calls of active or inactive are those of the source. Unless noted, calls come from the whole dose curve; as a rule, active = well fitted curve in the direction sought with a large enough effect; inconclusive = small, poorly fitted or top-dose-only effect, or another doubt; inactive = no such curve, though single readings can be large; an effect the other way counts as inactive or inconclusive.

Assay [1] deals with Arylsulfatase A (Homo sapiens) (UniProt P15289). The assay is described as follows: qHTS screen for enhancers of Arylsulfatase A (ASA1): LOPAC Validation Assay (AID 720538). Note: potency is the fitted concentration of half-maximal effect. In outline: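 SV40-transformed fibroblasts from an MLD patient (ASA-I179S) were treated with compound for 48 h at 37 C. They were then lysed with 0.5 mM pNCS substrate (final) for 14 h at room temperature and stopped with NaOH; signal read by fluorescence (Ex 525/Em 598 nm), with increase denoting enhanced activity.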

Assay [2] in a line: qHTS for compounds that reverse cellular toxicity of Amyloid beta (A-beta) peptide in yeast: LOPAC Validation Assay (AID 720559).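 Note: plate controls were DMSO for no effect and equimolar ferric chloride plus clioquinol rescue for full effect.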 Summed up:
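Yeast expressing toxic A-beta grown with pinned compounds at 30 C for 48 hr. Growth measured as absorbance at 600 nm; data normalized to DMSO and to an equimolar FeCl3/clioquinol mixture as positive control.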

Assay [3] in a line: qHTS for Activators of Parkin Expression: LOPAC Validation Assay (NLuc Reporter) (AID 720572;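 note: 0% = DMSO and 100% = positive control compound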). Summed up:
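Neuronal line stably carrying a FLuc/NLuc coincidence reporter under the Parkin promoter, seeded 24 h, then dosed in 7-point series for 24 h at 37 C. NLuc luminescence read after FLuc; normalized to DMSO and positive control (100%).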
In general terms: Quantitative high-throughput screening tests each substance at several concentrations.

Assay [4] can be described thus: qHTS for Activators of Parkin Expression: LOPAC Validation Assay (FLuc Reporter) (AID 720573;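 note: 0% = DMSO and 100% = positive control compounds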). Summed up: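 Neuronal cell line stably expressing FLuc/NLuc coincidence reporter under the Parkin promoter, 1,500 cells/well, dosed 24 h after seeding in 7-point series for 24 h at 37 C. FLuc luminescence read; normalized to DMSO and positive control (100%).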
Assay [5] deals with T1, Hexokinase-4 (Homo sapiens) + Glucokinase regulatory protein (Homo sapiens) (UniProt P35557+Q14397). The assay is described as follows: qHTS assay for inhibitors of recombinant human GCK-GKRP interaction: Diaphorase-coupled assay (AID 743205). Summed up:
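Compounds pre-incubated 20 min with substrate, then 10 nM GST-GCK with 10 nM FLAG-GKRP added. GCK activity coupled via G6PDH and diaphorase to resorufin (5 mM glucose, 0.4 mM ATP, 0.15 mM NADP+, pH 7.6), read kinetically over 30 minutes at Ex 525/Em 590 nm.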

The target of assay [6] is T1, Hexokinase-4 (Homo sapiens) + Glucokinase regulatory protein (Homo sapiens). Kind of assay: qHTS assay for inhibitors of recombinant human GCK-GKRP interaction: ADP-Glo assay (AID 743206).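 Note: plate controls were DMSO plus enzyme for no effect and no enzyme for full effect.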 Summed up:
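GST-GCK and FLAG-GKRP (15 nM each in the dispensed mix, with 2 uM S6P) react with 0.4 mM ATP and 5 mM glucose (final) in Hepes pH 7.6 for 60 min at room temperature. ADP is measured by ADP-Glo luminescence.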

Assay [7] shares this target. Kind of assay: qHTS assay for inhibitors of recombinant human GCK-GKRP interaction: HTRF assay (AID 743207).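 Note: 0% = DMSO with GCK present and -100% = DMSO wells lacking GCK.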 Summed up:
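HTRF binding of 5 nM GST-GCK and 5 nM FLAG-GKRP with 2 uM S6P in pH 7.1 Hepes buffer (MgCl2, KCl, DTT, Tween 20, BSA). Anti-FLAG XL665 and anti-GST donor added, 60 min at room temperature; 665/615 nm read, normalized to with- and without-GCK controls.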

A short description of assay [8]: qHTS assay to identify small molecules that stimulate interleukin-8 (IL-8) secretion (AID 651758; active = well fitted activation curve with a large enough effect in the signal ratio; the % refers to the signal ratio; note: 0% is about no effect). In outline:
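THP-1, 2000 cells/well; cpd 16 h, 37 C; add cryptate + XL665 anti-IL-8 Abs; RT 1-3 h; TR-FRET read.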

The nature of assay [9]: qHTS assay for environmental chemicals that activate the Aryl hydrocarbon Receptor (AhR) signaling pathway (AID 651777). Note: % of control where 0% means no effect; nearly all actives have a fitted effect of over 15% in size. The conditions noted are these: 1A2-DRE human hepatoma cells, luciferase, 24 h; activation: active compounds read high. Summed up:
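Luminescence read-out: One-Glo added for 30 min at RT after 24 hr compound treatment (37 C, 5% CO2) of human hepatoma cells expressing a DRE/CYP1A2 promoter–luciferase reporter; increased signal indicates AhR activation.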

Assay [10] deals with Nuclear receptor ROR-gamma (Homo sapiens) (UniProt P51449). The assay is described as follows: qHTS assay for small molecule antagonists of the retinoid-related orphan receptor gamma (ROR-gamma) signaling pathway (AID 651802). Note: series mostly up to about 92 µM; % is set by controls: 0 for no effect and ±100 for the full control effect; nearly all actives have a fitted effect of over 60% in size. Summed up:
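Antagonism is scored as a fall in luminescence from a RORE-luciferase reporter in CHO cells expressing ROR under a TET-inducible promoter, measured 16hr after doxycycline induction in the presence of compound.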

The nature of assay [11]: qHTS assay for small molecule agonists of the antioxidant response element (ARE) signaling pathway measured by Nrf2-dependant transcriptional activity (AID 720636; active = well fitted curve in the direction sought with a large enough effect in the repeat runs; an effect the other way counts as inactive or inconclusive;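 note: HepG2 cells with an ARE-driven luciferase reporter; % of control where 0% means no effect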). Summed up:
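HepG2 ARE-luc reporter line, 1% dialyzed FBS; 6 hr attachment at 37 C, compound pinned in, 16 hr at 37 C/5% CO2; ONE-Glo, 30 min RT, luminescence read.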

The nature of assay [12]: qHTS assay for small molecule antagonists of the retinoid-related orphan receptor gamma (ROR-gamma) signaling pathway - cell viability counter screen (AID 720652; active = well fitted curve in the direction sought with a large enough effect in the repeat runs; an effect the other way counts as inactive or inconclusive;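 note: series mostly up to about 92 µM; compound exposure lasted 16 hr before ATP read; % is set by controls: 0 for no effect and ±100 for the full control effect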). Summed up: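 Cytotoxicity is quantified via intracellular ATP (CellTiter-Glo luminescence) in doxycycline-induced CHO ROR response element-luciferase reporter cells treated with compound for 16 hr at 37 C, 5% CO2.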

A short description of assay [13]: qHTS assay for small molecule agonists of the antioxidant response element (ARE) signaling pathway (AID 651741; active = well fitted activation curve with a large enough effect in the signal ratio; the % refers to the signal ratio; note: % of control where 0% means no effect). Summed up: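 ARE-bla HepG2 cells (beta-lactamase reporter under ARE control) were plated at 2,000 cells/well, preincubated 5 h at 37 C/5% CO2, then treated with DMSO-dissolved compounds for 16 h at 37 C; LiveBLAzer B/G FRET substrate added, fluorescence read after 2 h at room temperature.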

Assay [14] in a line: qHTS assay for small molecule activators of the p53 signaling pathway (AID 651743; active = well fitted activation curve with a large enough effect in the signal ratio, not every such curve was filed as active; the % refers to the signal ratio; note: series mostly up to about 92 µM; % of control where 0% means no effect). The conditions noted are these: HCT-116 p53RE-bla, beta-lactamase FRET ratio, 16 h; activation: active compounds read high. Summed up: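 p53RE-bla HCT-116 cells with a stably integrated beta-lactamase reporter under p53 response elements were plated, rested 5 hours at 37 C/5% CO2, then exposed to compounds in DMSO for 16 hours at 37 C. LiveBLAzer B/G FRET substrate was read after 2 hours at room temperature.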

A short description of assay [15]: qHTS assay for small molecule activators of the nuclear factor-kappa B (NF-kB) signaling pathway (AID 651749; active = well fitted activation curve with a large enough effect in the signal ratio; the % refers to the signal ratio; note: series mostly up to about 77 µM; % of control where 0% means no effect). The conditions noted are these: NF-kB-bla ME-180 cells, beta-lactamase FRET ratio, 16 h; active compounds read high. Summed up:
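ME-180 cells stably carrying a beta-lactamase reporter under an NF-kB response element were exposed to compound or DMSO vehicle for 16 hr at 37C, 5% CO2. Pathway activation was read by FRET, since reporter expression disrupts FRET.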

Arylsulfatase A (Homo sapiens), sequence (P15289 whole entry, looked up): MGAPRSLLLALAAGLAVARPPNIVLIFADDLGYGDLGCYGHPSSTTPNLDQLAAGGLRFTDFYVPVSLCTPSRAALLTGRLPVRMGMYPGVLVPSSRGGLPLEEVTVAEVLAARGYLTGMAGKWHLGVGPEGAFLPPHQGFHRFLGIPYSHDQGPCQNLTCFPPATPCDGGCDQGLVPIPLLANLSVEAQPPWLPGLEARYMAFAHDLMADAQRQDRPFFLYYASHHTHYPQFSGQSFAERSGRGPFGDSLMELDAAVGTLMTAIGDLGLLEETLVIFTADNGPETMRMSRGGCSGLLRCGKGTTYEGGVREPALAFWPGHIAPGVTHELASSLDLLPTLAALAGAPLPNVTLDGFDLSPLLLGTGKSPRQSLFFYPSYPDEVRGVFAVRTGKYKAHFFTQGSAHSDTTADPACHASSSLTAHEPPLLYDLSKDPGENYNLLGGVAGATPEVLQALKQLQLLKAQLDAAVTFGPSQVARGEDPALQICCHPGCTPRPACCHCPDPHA
T1 sequence (P35557 whole entry, looked up): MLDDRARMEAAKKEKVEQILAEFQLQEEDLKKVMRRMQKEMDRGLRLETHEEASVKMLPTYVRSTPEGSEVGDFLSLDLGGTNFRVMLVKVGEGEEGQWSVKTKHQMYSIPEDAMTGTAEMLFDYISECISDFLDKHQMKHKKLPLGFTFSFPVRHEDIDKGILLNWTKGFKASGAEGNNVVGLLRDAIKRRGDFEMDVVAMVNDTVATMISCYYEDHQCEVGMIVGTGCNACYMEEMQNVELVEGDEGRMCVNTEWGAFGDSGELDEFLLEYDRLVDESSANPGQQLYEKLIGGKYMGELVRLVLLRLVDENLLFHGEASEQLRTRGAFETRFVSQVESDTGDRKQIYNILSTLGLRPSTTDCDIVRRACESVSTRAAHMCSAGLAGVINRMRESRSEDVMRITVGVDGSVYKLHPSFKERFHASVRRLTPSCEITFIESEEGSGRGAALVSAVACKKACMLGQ
T1 sequence (Q14397 whole entry, looked up): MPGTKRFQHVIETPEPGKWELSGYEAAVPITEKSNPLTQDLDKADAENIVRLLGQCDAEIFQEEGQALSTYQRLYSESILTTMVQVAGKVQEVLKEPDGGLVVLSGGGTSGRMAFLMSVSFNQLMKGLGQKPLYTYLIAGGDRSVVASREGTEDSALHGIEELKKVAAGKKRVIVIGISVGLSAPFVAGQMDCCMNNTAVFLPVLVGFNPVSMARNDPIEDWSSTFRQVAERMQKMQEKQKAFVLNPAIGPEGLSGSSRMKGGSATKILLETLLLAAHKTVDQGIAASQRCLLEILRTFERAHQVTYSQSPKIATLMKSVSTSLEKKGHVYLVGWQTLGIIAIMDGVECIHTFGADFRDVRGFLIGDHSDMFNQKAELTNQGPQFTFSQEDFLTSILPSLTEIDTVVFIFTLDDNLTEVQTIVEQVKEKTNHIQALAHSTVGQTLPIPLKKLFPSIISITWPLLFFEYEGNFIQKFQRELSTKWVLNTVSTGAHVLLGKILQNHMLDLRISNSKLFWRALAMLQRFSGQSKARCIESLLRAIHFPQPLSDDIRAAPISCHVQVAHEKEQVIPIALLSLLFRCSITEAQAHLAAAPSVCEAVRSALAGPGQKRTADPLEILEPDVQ
Nuclear receptor ROR-gamma (Homo sapiens), sequence (P51449 whole entry, looked up): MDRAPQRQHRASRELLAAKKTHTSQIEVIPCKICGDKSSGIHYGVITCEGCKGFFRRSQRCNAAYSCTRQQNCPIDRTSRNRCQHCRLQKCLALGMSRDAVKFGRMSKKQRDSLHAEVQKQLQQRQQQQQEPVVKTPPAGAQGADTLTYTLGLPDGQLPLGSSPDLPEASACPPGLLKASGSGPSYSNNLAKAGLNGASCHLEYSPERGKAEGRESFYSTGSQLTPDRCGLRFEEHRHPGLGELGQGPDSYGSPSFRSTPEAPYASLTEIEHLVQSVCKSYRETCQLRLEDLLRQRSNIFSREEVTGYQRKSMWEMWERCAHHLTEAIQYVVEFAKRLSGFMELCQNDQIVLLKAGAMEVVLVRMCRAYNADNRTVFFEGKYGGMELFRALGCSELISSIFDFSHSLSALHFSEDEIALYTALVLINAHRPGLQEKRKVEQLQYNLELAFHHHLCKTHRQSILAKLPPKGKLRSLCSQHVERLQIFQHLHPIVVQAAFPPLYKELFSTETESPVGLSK

On to `C[N+](C)(C)CCOC(N)=O`, for which the Potency entry in [1], in assay [3] and in assay [7] was “inactive” throughout. In addition, the compound was called inactive in assay [2], in assay [4], in assay [5] and in assay [6].

For the compound `COc1cc(C(=O)OCCCN2CCCN(CCCOC(=O)c3cc(OC)c(OC)c(OC)c3)CC2)cc(OC)c1OC`, the Potency entry in assay [1], in assay [3] and in [7] was “inactive” each time. Further, the result in assay [2], in [4], in [5] and in [6] was inactive.

As for `COc1ccc(CN(CCN(C)C)c2ccccn2)cc1`, the Potency entry in assay [8], in assay [10], in [1], in assay [3] and in [7] was “inactive” in each case. Besides, the activation in assay [9] is 3.63%. The result in assay [2], in assay [11], in assay [12], in assay [5] and in [6] was inactive.

For the compound `CC(=O)Nc1nnc(S(N)(=O)=O)s1`, the Potency result in assay [13], in assay [3] and in assay [7] was “inactive” in each case. Also, the results for the activation in assay [14], in assay [15] and in assay [9] were -5.68%, 1.13% and -1.84%, respectively. Also, the result in assay [4], in assay [11], in assay [5] and in [6] was inactive.

On to `Cc1nc2ccccn2c(=O)c1CCN1CCC(C(=O)c2ccc(F)cc2)CC1`, for which the Potency in [1] was 19 µM (active). Further, the compound was classed as inactive in [2], in assay [4], in assay [5] and in assay [6]. In addition, the Potency entry in [3] and in [7] was “inactive” each time.

Take `CC(=O)[C@@]1(O)CC[C@H]2[C@@H]3CCC4=CC(=O)CC[C@]4(C)[C@H]3CC[C@@]21C`: the activation in assay [15] is 0.354%. Moreover, the Potency entry in [3] and in [7] was “inactive” in each case. Besides, the compound was classed as inactive in assay [4], in [11], in [5] and in assay [6].

For the compound `CCCOc1ccccc1-c1nc2n[nH]nc2c(=O)[nH]1`, the Potency result in [1], in [3] and in assay [7] was “inactive” each time. Moreover, the call in assay [2], in assay [5] and in assay [6] was inactive.

For the compound `CN(C)C/C=C(/c1ccc(Br)cc1)c1cccnc1`, the Potency entry in [1], in assay [3] and in assay [7] was “inactive” throughout. Besides, the outcome in assay [2], in [5] and in assay [6] was inactive.

Turning to `c1ccc2c(c1)CCCC2C1=NCCN1` (configuration not stated), the Potency entry in assay [1], in assay [3] and in [7] was “inactive” each time. Moreover, the compound was called inactive in assay [2], in [4], in assay [5] and in assay [6].

Take `CCO/C([O-])=N/c1c[n+](N2CCOCC2)no1`: the Potency entry in [1], in assay [3] and in assay [7] was “inactive” in each case. Moreover, the compound was called inactive in [2], in assay [4], in [5] and in assay [6].

Turning to `CC1=C(C)C(=O)C(CCCCC#CCCCC#CCO)=C(C)C1=O`, the Potency result in assay [1], in assay [3] and in assay [7] was “inactive” each time. Further, the outcome in assay [2], in [4], in assay [5] and in [6] was inactive.
